Compound activity from PubChem BioAssay.
LMP1 NFkB inh = Epstein-Barr LMP1 NF-kappaB reporter inhibition; LMP1-induced NF-kappaB luciferase reporter cells, luminescence; inhibition, % at 12.5 µM; 0.69% of 350,000 active; AID 504558; in the data active = inhibition above about 41%; inconclusive = no clear call, values can overlap the other calls
TWEAK-Fn14 inh = inhibitors of TWEAK-Fn14 interaction signaling; inhibition, % at 10 µM; 2% of 360,000 active; TWEAK-stimulated Fn14 reporter cells, luciferase luminescence, 8 h; in the data active = inhibition above about 50%
PAX8 inh HTS = inhibitors of PAX8 transcriptional activity in RMG-I cells | inhibition, % at 12.6 µM | AID 652154 | 1.2% of 360,000 active | RMG-I TPO-luciferase reporter, SteadyGlo, 24 h;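 active = mean replicate inhibition at least 60% with every replicate also reaching 60%; inconclusive = only one of the two criteria is met; inactive = mean below 60% and not all replicates reaching 60%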;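 note: luciferase light reporting Pax8 driven TPO promoter activity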
EWS-Fli inh = EWS/Fli transcriptional activity inhibition. A673 NR0B1-luciferase reporter, viability-normalised. inhibition, % at 12.6 µM. 0.67% of 350,000 active. AID 651661;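 active = mean inhibition of at least 50% after viability correction, with every replicate also passing that limit; inconclusive = mean reaches 50% but only one of two replicates passes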;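 note: firefly luciferase signal divided by Alamar Blue viability fluorescence both relative to DMSO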
TROY signal inh = blocks TROY-dependent signaling in reporter cells; Q293 LMP1-TROYcd NF-kB luciferase reporter, 4 h; inhibition, % at 10 µM; 0.98% of 360,000 active;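 active = compounds whose plate-normalised and pattern-corrected inhibition of the luciferase reporter signal at the single screening dose is 50% or more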
LGR2 antag = inhibitors of bursicon-induced Drosophila LGR2 receptor cAMP signaling. HEK293 LGR2, CRE-luciferase, bursicon-stimulated, 4 h. inhibition, % at 9.99 µM. 0.35% of 380,000 active. AID 720647;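 active = drop in luminescence signal, shown as inhibition above about 50% in the replicate tests, limit read from the data, passing the limit was not always enough; inconclusive = probably only some replicates passing the limit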;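 note: agonist challenge used bursicon conditioned medium at about half maximal strength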
A number is an active result; n = inactive; u = inconclusive; x = no result given; ! = not active in a repeat. Most compounds without a hit are left out; they make up all but 3.1% or so of the library.

SMILES | LMP1 NFkB inh | TWEAK-Fn14 inh | PAX8 inh HTS | EWS-Fli inh | TROY signal inh | LGR2 antag
COc1ccc(-c2ccc3c(c2)O[C@@H](CN(C)CC2CC2)[C@@H](C)CN([C@@H](C)CO)S3(=O)=O)cc1 | x | x | x | n | x | n
C=CCOc1ccccc1CNc1ccccc1C | n | 69 | n | n | n | n
C=CCN1C(=O)[C@@]2(O[C@@H](CCO)[C@H]([Si](C)(C)c3ccc(OC)cc3)[C@H]2C)c2ccccc21 | x | x | 66 | n | x | x
COc1ccc2nc(NC(=O)C3CC(=O)N(c4ccc5c(c4)OCCO5)C3)sc2c1 (stereo not drawn) | n | n | n | n | n | n
Cc1cc(=O)oc2ccc(OC(=O)c3cccc(S(=O)(=O)N4CCOCC4)c3)cc12 | n | 101 | x | x | n | n
Nc1nc(F)nc2c1ncn2[C@@H]1O[C@H](CO)[C@@H](O)[C@H]1O | 91 | 87 | 108 | n | 51 | 75
CCCOc1ccc(C(=O)Nc2ccc(Cl)cn2)cc1 | n | 56.7 | x | x | n | n
COc1cccc(/C=N/NC(=O)c2nc(-c3ccccc3)cc(-c3ccccc3)n2)c1O | n | 51 | n | x | n | n
OC[C@H]1OC(O)[C@H](O)[C@@H](O)[C@H]1O (stereo partly drawn) | 56.3 | n | n | n | n | n
O=C(O)C[C@@H]1CC[C@@H]2[C@H](COC[C@@H](O)CN2S(=O)(=O)c2ccc(F)cc2)O1 | x | x | x | x | x | n
CCCNC(=O)CSCc1nc(-c2ccc(SC)cc2)oc1C | n | n | n | n | n | n
COc1ccccc1-c1ccc([C@H]2[C@@H](CO)N(C(=O)C3CCOCC3)[C@H]2C#N)cc1 | x | x | n | n | x | n
CCN(C[C@@H]1N[C@@H](CO)[C@H]1c1ccc(-c2cccc(C#N)c2)cc1)C(C)=O | x | x | n | n | x | n
c1ccc(OCCNc2ccn3nc(-c4ccc(OCCN5CCOCC5)cc4)cc3n2)cc1 | x | 54 | n | n | n | n
CN([C@@H](C(=O)OC(C)(C)C)c1ccccc1)S(=O)(=O)c1cccc(S(=O)(=O)N(C)[C@@H](C(=O)OC(C)(C)C)c2ccccc2)c1 | n | n | n | n | n | n
C[C@H](CO)N1C[C@H](C)[C@@H](CN(C)Cc2cccc(F)c2)Oc2cc(-c3ccc(F)cc3)ccc2S1(=O)=O | x | x | x | n | x | n
Cc1ccc(-c2cc3nc4c(c(=O)n3[nH]2)CCCC4)cc1 | n | 62 | x | x | n | x
c1nc(N2CCCCC2)c2[nH]cnc2n1 | n | n | n | n | n | n
CCC(=O)N1c2ccc(S(=O)(=O)CCC(=O)N3CCn4c3nc3ccccc34)cc2CC1C (stereo not drawn) | n | n | 106 | x | n | x
C/C=C/c1ccc2c(c1)O[C@@H](CN(C)C(=O)C1CCC1)[C@@H](C)CN([C@H](C)CO)S2(=O)=O | x | x | x | n | x | n
O=C(CSCc1ccc([N+](=O)[O-])cc1)NC1CC1 | n | n | n | 83.1 | n | n
COc1ccc2c3c(n(C)c2c1)[C@H](CO)N(Cc1ccccc1)CC31CCN(CC2CC2)CC1 | x | x | x | n | x | n
CCN=C1S/C(=C\c2cn(CC(=O)NCc3ccco3)c3ccccc23)C(=O)N1CC | n | n | 78.3 | n | n | n
CN(C)C(=O)c1ccc(-c2ccc(C3[C@@H]4CN(Cc5nccs5)C[C@H]3N4)cc2)cc1 (stereo partly drawn) | x | x | n | 53! | x | n
Cc1ccccc1NS(=O)(=O)c1cc(C(=O)Nc2cccc([N+](=O)[O-])c2)ccc1C | n | 67 | n | n | 59 | n
SMILES | LMP1 NFkB inh | TWEAK-Fn14 inh | PAX8 inh HTS | EWS-Fli inh | TROY signal inh | LGR2 antag
CCc1nn(C(C)C(=O)N2CCN(c3ccc(OC)cc3)CC2)c(=O)c2cc3occc3n12 (stereo not drawn) | n | n | n | 55 | n | n
O=C(/C=C/c1ccc(Cl)cc1Cl)N(Cc1ccccc1)C1CCS(=O)(=O)C1 (stereo not drawn) | n | n | n | x | n | n
C[C@H](CO)N1C[C@H](C)[C@@H](CN(C)C(=O)C2CCCCC2)OCCCC[C@H](C)Oc2ccc(NS(=O)(=O)c3ccc(Cl)cc3)cc2C1=O | x | x | 88 | n | x | n
C[C@H](CO)N1C[C@H](C)[C@H](CN(C)Cc2ccc(C(F)(F)F)cc2)OCCCC[C@H](C)Oc2ccc(NC(=O)Nc3ccccc3)cc2C1=O | x | x | 85 | n | x | n
COC(=O)N(C)C[C@@H]1OCc2ccccc2-c2ccccc2C(=O)N([C@H](C)CO)C[C@H]1C | x | x | x | n | x | n
CC1C/C(=C/c2cccs2)C(=O)/C(=C/c2cccs2)C1 (stereo not drawn) | n | n | 72 | n | n | n
Cc1cc(C(=O)Nc2cccc3c2O[C@H](CN(C)Cc2ccc(Cl)c(Cl)c2)[C@@H](C)CN([C@H](C)CO)C3=O)n(C)n1 | x | x | n | n | x | n
COc1cccc(/C=N/NC(=O)c2ccc(N3CCCC3=O)cc2)c1 | n | n | 96.3 | n | n | n
Cc1noc(C)c1NC(=O)NCC[C@H]1CC[C@H](NC(=O)Cc2cccnc2)[C@@H](CO)O1 | x | x | n | n | x | n
COc1cc(/C=C2/C(=O)ON=C2C)cc(Cl)c1O | n | n | n | n | n | n
O=C(CSC1=NCCS1)Nc1ccnc2ccccc12 | n | 52 | x | x | n | n
c1cc(N2CCOCC2)ccc1-c1ccc2nncn2c1 | x | 90 | n | n | 86 | n
COc1ccc(CCNC(=O)c2ccc3c(c2)OCCO3)cc1 | n | n | n | n | n | x
COc1cc(Nc2ccccn2)cc(C(=O)Nc2cccc(C(F)(F)F)c2)c1 | n | 50! | n | n | n | n
COc1ccc(C2(C(=O)Nc3ccccc3)CCOCC2)cc1 | n | 67 | n | n | n | n
C[C@@H]1CN([C@@H](C)CO)C(=O)Cc2cc(NS(=O)(=O)c3ccc(F)cc3)ccc2O[C@H]1CN(C)Cc1ccc(Cl)c(Cl)c1 | x | x | 93 | n | x | n
CCOc1cc(/C=N/NC(=O)c2ccccc2OCc2ccc(F)cc2)ccc1O | n | n | n | n | n | n
O=C(O)c1cccc(COc2ccccc2Cl)c1 | 74 | 73 | x | 86 | n | 101
C[C@@H]1CN([C@@H](C)CO)C(=O)c2cc(NC(=O)Nc3ccc(C(F)(F)F)cc3)ccc2O[C@@H](C)CCCCO[C@@H]1CN(C)S(=O)(=O)c1cccs1 | x | x | n | n | x | n
C[C@@H]1CN([C@H](C)CO)C(=O)c2cc(NC(=O)C3CCCCC3)ccc2O[C@@H](C)CCCCO[C@@H]1CN(C)S(=O)(=O)c1ccc(F)cc1 | x | x | n | n | x | n
CCN(CC)S(=O)(=O)c1ccc(C(=O)N2CCN(c3ncccn3)CC2)cc1 | n | n | n | n | n | n
COc1cc(-c2cc(NC(C)=O)c3ncc(-c4cc(OC)c(OC)c(OC)c4)n3c2)cc(OC)c1OC | x | 50 | n | n | n | x
